IL-1B inflam inh = inflammasome signaling inhibition, IL-1 beta readout; THP-1 LPS/ATP IL-1B secretion, AlphaLISA, 16 h; active compounds read low; activity change, % at 57.5 µM; actives 4.7% (n = 360,000); in the data active means activity change below about -50%; inconclusive means mostly about -30% to -49%
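Secreted IL-1B measured by AlphaLISA bead assay after 16 h compound exposure of THP-1 cells; compounds (final up to 57.5 uM) added 1 h before LPS (250 ng/mL) and ATP (1.25 mM) stimulation; lower signal means less secretion.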
HT1080NT lethal = kills 2HG-producing HT-1080-NT fibrosarcoma cells | HT-1080-NT fibrosarcoma viability, CellTiter-Glo ATP luminescence, 48 h | Potency, µM (highest dose often 46.1 µM), inactives show at the highest dose activity, negative = less viability, usual class: cytotoxic | actives 1.6% (n = 360,000) | AID 686970;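 further: NT is the 2HG producing partner of a matched IDH1 knockdown line; potency means the concentration at half of the fitted maximal effect; 0% = DMSO-treated cells and -100% = media-only wells without cells; nearly all actives have a fitted effect of over 55% in size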
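Fibrosarcoma NT cells, 750 per well in 5% FBS RPMI, were exposed to compound for 48 hours. Viability: CellTiter-Glo luminescence.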
TDP1 cell noCPT = qHTS for Inhibitors of human tyrosyl-DNA phosphodiesterase 1 (TDP1): qHTS in cells in absence of CPT | DT40 Tdp1-/- hTDP1 cells, no CPT, ATP luminescence, 48 h | Potency, µM (doses to about 46.2 µM), for inactives: top-dose activity change, negative = growth inhibition, hits mostly inhibitors | actives 15% (n = 420,000) | AID 686978, 2013; further: potency means the concentration at half of the fitted maximal effect; nearly all actives have a fitted effect of over 55% in size
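DT40 Tdp1-/-;hTDP1 cells, no CPT (DMSO vehicle only), 400 cells/well; compounds pin-transferred; ≥48 hr, 37 °C; CellTiter-Glo 30 min RT dark, luminescence read.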
TDP1 cell CPT = growth inhibition of DT40 Tdp1-/-;hTDP1 cells with camptothecin (screen for TDP1 inhibitors). chicken DT40 Tdp1-/-;hTDP1 cells + 20 nM CPT, ATP luminescence, 48 h. Potency, µM (series often up to 46.2 µM), without a hit: top-dose activity change, negative = growth inhibition, hits mostly inhibitors. actives 12% (n = 420,000). AID 686979; further: potency means the concentration at half of the fitted maximal effect; nearly all actives have a fitted effect of over 55% in size
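Cell growth measured by CellTiter-Glo luminescence after a minimum 48 h, 37 C compound exposure with 20 nM CPT in Tdp1-knockout DT40 cells stably expressing hTDP1, seeded 400/well; qHTS titration format.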
HT1080 IDH1KD tx = kills HT-1080 cells with IDH1 knockdown. Potency, µM (doses to about 46.1 µM), for the others: at the top dose activity, negative = toxicity, hits mostly cytotoxic. HT-1080 IDH1 knockdown viability, ATP luminescence, 48 h. actives 2% (n = 360,000);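 further: potency means the concentration at half of the fitted maximal effect; 0% = DMSO wells and -100% = cell-free medium wells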
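In this qHTS, HT-1080 cells depleted of IDH1 are exposed for 48 h at 37 °C to compound titrations. Toxicity is scored from CellTiter-Glo luminescence, with DMSO as full viability and medium alone as none.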
An asterisk follows results filed as active; ? = inconclusive; . = no result shown; [ ] = dose if it differs, or a comment. Sampled rows, rich in hits. Any-hit rate of the full collection: about 19%. Unless noted, the call rests on the fitted dose curve; in most records, active means well fitted curve in the direction sought with a large enough effect; inconclusive means small, poorly fitted or top-dose-only effect, or another doubt; inactive means no such curve, though single readings can be large; an effect the other way counts as inactive or inconclusive. Unless noted, on the % scale 0 is the no-effect control and ±100 the full control effect.

SMILES | IL-1B inflam inh | HT1080NT lethal | TDP1 cell noCPT | TDP1 cell CPT | HT1080 IDH1KD tx
O=C(Cn1nnc(-c2ccccc2)n1)Nc1cccc(S(=O)(=O)N2CCCC2)c1 | 6.5 | -12.8% | 20.6µM* | 18.4µM* | -15.9%
O=C(NCC(c1ccco1)N1CCN(c2ccc(F)cc2)CC1)c1ccc2c(c1)OCO2 (stereo not given) | -6.3 | -2.0% | ? | ? | -13.9%
COc1cc(/C=C/C=C2/CC/C(=C/C=C/c3ccc(O)c(OC)c3)C2=O)ccc1O | -91.9* | -11.0% | 2.59µM* | 2.31µM* | -9.5%
COc1ccc(C2(c3ccc(OC)cc3)NC(=O)N(CC(=O)N(C)c3ccccc3)C2=O)cc1 | ? | -4.4% | ? | ? | -25.2%
Cc1cc([N+](C)(C)C)cc(C)c1/C=C/c1ccnc2ccccc12 | . | . | 3.16µM* | 3.55µM* | .
CCC(=O)N1CCc2cc(S(=O)(=O)NCCC(=O)N3CCN(c4cccc(OC)c4)CC3)ccc21 | 28.8 | -5.9% | 13µM* | ? | -3.9%
Cc1oc(-c2ccccc2NC(=O)c2ccccn2)nc1CNC(=O)c1ccc(Oc2ccccc2)o1 | . | . | -22.8% | 1.2%[9.04 µM] | .
O=C(Nc1ccccc1Cl)c1ccccc1 | -0.6 | 27.4% | -0.6% | 1.8% | 4.4%
S=c1[nH]cnc2scc(-c3ccc(Br)cc3)c12 | -18.3 | 20.6µM* | 5.8µM* | ? | 13µM*
COc1cc2sc3ccc(C#CC4(O)CCCCC4)cc3c(=O)c2cc1OC | 0.0 | -22.9% | 16.4µM* | ? | ?
O=C(c1ccc2c(c1)OCO2)N1CCN(S(=O)(=O)c2ccc(Cl)cc2)CC1 | -0.1 | -1.1% | -29.9% | -10.1% | 11.4%
Cc1ccc2c(c1)c1nnc(SCC(=O)N3CCCc4ccccc43)nc1n2CC(=O)O | 14.1 | 19.9% | -25.2% | -29.4% | 22.0%
CCOc1ccc(C(c2c(NC(=O)c3ccco3)sc(C)c2C)N2CCOCC2)cc1 (stereo not given) | ? | 8.1%[9.24 µM] | ? | 23.1µM* | -21.3%
CC(=O)c1cc(O)c2ccccc2c1O | -4.6 | -16.5% | 4.61µM* | 14.6µM* | -18.2%
Cc1cccc(NC(=O)C(C)Sc2nc3ccccc3c(=O)n2CCCN2CCOCC2)c1 (stereo not given) | ? | -10.7%[9.24 µM] | -21.5% | 23.1µM* | ?
COc1ccc(C#Cc2ccc3c(c2)c(=O)c2ccccc2n3C)cc1 | 58.9 | 2.6% | 18.4µM* | ? | 7.5%
CC(C)CCN1CCC[C@]2(N[C@H](c3ccc(C(F)(F)F)cc3)[C@@H]3C(=O)N(Cc4ccccc4)C(=O)[C@@H]32)C1=O | -19.5 | -0.9% | 16.4µM* | 18.4µM* | -14.0%
CCN(CC)S(=O)(=O)c1ccc2c(c1)C(=NO)c1cc(S(=O)(=O)N(CC)CC)ccc1-2 | -22.8 | 18.4µM* | 2.31µM* | 2.31µM* | 7.31µM*
Fc1ccc(C(c2ccc(F)cc2)N2CCN(C/C=C/c3ccccc3)CC2)cc1 | -11.8 | ? | 23.1µM* | 3.66µM* | ?
COc1cc(CNCc2ccccn2)ccc1OCc1ccc(Cl)cc1 | -57.2* | ? | ? | ? | ?
CCN(CC(=O)Nc1cc(S(=O)(=O)N2CCCCC2)ccc1Cl)Cc1ccccc1 | 5.8 | -0.1% | 18.4µM* | 16.4µM* | -22.8%
Cc1ccc(NC(c2ccccc2)c2nc3ccccc3[nH]c2=O)cc1 (stereo not given) | -17.6 | 3.1% | ? | ? | 2.6%
Cn1nc(-c2ccccc2)c(CSc2ccccc2Cl)c1Cl | -18.2 | ? | 10.3µM* | ? | ?
Cc1ccc(C)c(NC(=O)COC(=O)CCC(=O)c2cccs2)c1 | 17.8 | 3.7% | 4.7% | -3.1% | -0.8%
Cc1ccc(Sc2ncccc2COC(=O)NC(C)C)cc1 | 10.1 | -15.2% | ? | -3.4% | -12.5%
SMILES | IL-1B inflam inh | HT1080NT lethal | TDP1 cell noCPT | TDP1 cell CPT | HT1080 IDH1KD tx
CCOC(=O)C1=CCN(S(=O)(=O)c2ccc(C)cc2)C1c1cccc(Cl)c1 (stereo not given) | -29.9 | -29.3% | 23.1µM* | ? | ?
CCc1cc(C(=O)NCC(C)(C)N2CCOCC2)sc1C | 17.2 | 9.9% | -23.7% | 1.5% | 13.5%
O=C1NC(c2ccccc2)(C(F)(F)F)SC2=CCCCCN12 (stereo not given) | 9.1 | 8.3% | -22.4% | -27.3% | 6.0%
O=[N+]([O-])c1cc2c(cc1/C=N/Nc1nc(N3CCCC3)nc(N3CCCC3)n1)OCO2 | 13.2 | 7.9% | -22.7% | -0.2% | 17.2%
CN(C)/C=C/c1c([N+](=O)[O-])c2ccc(O)cc2n1-c1ccccc1 | -85.7* | ? | ? | -19.2% | ?
CCOC(=O)N1CCN(C(=O)CN(c2ccccc2OC)S(=O)(=O)c2ccc(C)cc2)CC1 | -10.3 | 4.4% | -18.4% | -0.5% | 4.1%
Cc1csc(NC(=O)c2ccc(S(=O)(=O)N(C)c3ccccc3)cc2)n1 | ? | -6.7% | 13µM* | 11.6µM* | -13.6%
CC(NCC1(N2CCOCC2)CCCCC1)C(=O)N1CCc2ccccc21 (stereo not given) | -11.5 | -2.5% | ? | -14.7% | -1.1%
Cc1cccc(C)c1NC(=O)c1csc(COCCO)n1 | 8.6 | 18.9% | -5.4% | -0.1% | 0.4%
Cc1cc(-c2ccc(C)c(S(=O)(=O)NCCc3ccc(S(N)(=O)=O)cc3)c2)on1 | -2.7 | -20.7% | ? | ? | -11.6%
Cc1ccc(NC(=S)N(CCN2CCCCC2)Cc2ccco2)cc1Cl | -97.9* | ? | ? | ? | ?
CC(=O)N1CCC(C(=O)Nc2ccc(S(=O)(=O)N3CCCCC3)cc2)CC1 | -0.8 | 0.6% | ? | ? | 2.3%
CCN(CC)C(=O)Cn1cc(S(=O)(=O)CC(=O)NC2CCCCC2)c2ccccc21 | -19.5 | 0.0% | -22.8% | -3.0% | 13.7%
COC(=O)/C=C1\S/C(=N\N=C\CC(=O)OC)NC1=O | 4.3 | -1.2% | 5.17µM* | 3.66µM* | -1.8%
COc1ccc(-c2cn3nc(N4CCC(C(=O)Nc5cccc(OC)c5)CC4)sc3n2)cc1 | . | . | -24.6% | ? | .
Cc1ccc(NC(=O)Cn2nc(-c3ccccc3)nc(Cc3ccccc3)c2=O)cc1 | . | . | -16.1% | 9.8% | .
Fc1ccc(-n2ncc3c(N4CCC(Cc5ccccc5)CC4)ncnc32)cc1 | . | . | -21.3% | -28.5% | .
COc1ccc(OC)c(N2CC(O)(c3ccccc3)[N+]3=C2SCCC3)c1 (stereo not given) | -51.2* | -10.4% | ? | ? | -24.8%

Source: PubChem BioAssay (National Center for Advancing Translational Sciences (NCATS))
